Measured values: PubChem BioAssay (NCATS)
A number with no mark means an inactive call. Calls follow the shape of the dose curve; as a rule, active = well fitted curve in the direction sought with a large enough effect; inconclusive = small, poorly fitted or top-dose-only effect, or another doubt; inactive = no such curve, though single readings can be large or run the other way.

biological target: Thyrotropin receptor (Homo sapiens) (UniProt P16473); assay: qHTS Assay for Antagonists of the Thyroid Stimulating Hormone Receptor (AID 488980); settings: TSHR-expressing cells, cAMP antagonist read-out; series mostly up to 57.5 µM; activity, negative = inhibition: at the top concentration; also: 0% is about no effect
Description: TSH is an alpha/beta heterodimeric glycoprotein hormone secreted from the anterior pituitary gland which belongs to the glycoprotein hormone family. The actions of TSH are mediated by a seven-transmembrane receptor, which upon TSH binding couples preferentially to the G-alpha (s) protein (Gs), resulting in activation of adenylate cyclase and increase in cyclic adenosine 3', 5' monophosphate (cAMP). The TSH receptor (THSR) is mainly expressed in thyroid follicular cells and regulates their growth and function. This cell based assay was conducted on a TSHR transfected HEK 293 cell line, measuring cAMP stimulation using antibody-based Homogeneous Time Resolved Fluorescence (HTRF).
Our goal is to identify small molecules that will inhibit (antagonize) the thyroid-stimulating hormone receptor (TSHR), a member of the 7 transmembrane-spanning receptor (7TMR) family of cell surface receptors. TSHR-mediated hyperthyroidism is important in thyroid pathology. The development of small molecule antagonists of TSHR may lead to therapeutic approaches for TSHR-mediated hyperthyroidism caused by constitutively activating mutations or stimulating auto-antibodies associated with Graves' disease. Graves' disease is the leading cause of hyperthyroidism and is caused by autoantibodies that stimulate TSHR (TsAbs) causing thyroid growth and unregulated overproduction of thyroid hormones and existing treatments have liabilities (agranulocytosis). In addition, TSHRs are known to be expressed in multiple extrathyroidal tissues including bone, brain, kidney, testis, fat and cells of the immune system but the role of the TSHR in these tissues is not clear. Therefore, TSHR antagonists/inverse agonists could be used as probes of extrathyroidal TSHR function. Finally, TSHR inverse agonists, which are a subclass of antagonists that inhibit agonist-independent (or basal or constitutive) TSHR signaling, could be used to inhibit TSH-independent signaling in patients with recurrent or metastatic thyroid cancer who are receiving thyroid hormone to suppress TSH.
An anti cAMP antibody contains a fluorescent cryptate tag (excitation 337 nm; emission 620 nm) and the acceptor is cAMP-d2 (excitation 620 nm; emission 665 nm). When antibody and cAMP-d2 interact and are excited by a 337 nm light, a FRET occurs resulting in emission at 665 nm. The assay is competition between cAMP-d2 and cAMP (from the cell lysate). The homogeneous protocol allows for one step dispense after stimulation that is automation friendly.
Step, Parameter, Value, Description
1, Cells, 3 uL, 2000 TSHR freshly harvested cells/well 1536 TC treated White solid bottom plate (Cells resuspended in 10 mM HEPES buffered HBSS and 70 uM RO 20-1724)
2, Compound, 23 nL, Libraries and controls
3, Compound, 1 uL, EC80 TSH (4 nM final)
5, Reagent, 2 uL, cAMP antibody diluted 1:20 in lysis buffer
6, Time, 30 minutes, Room temperature
7, Detector, HTRF settings, Viewlux

Chain of Thyrotropin receptor (Homo sapiens) (P16473 whole entry, looked up): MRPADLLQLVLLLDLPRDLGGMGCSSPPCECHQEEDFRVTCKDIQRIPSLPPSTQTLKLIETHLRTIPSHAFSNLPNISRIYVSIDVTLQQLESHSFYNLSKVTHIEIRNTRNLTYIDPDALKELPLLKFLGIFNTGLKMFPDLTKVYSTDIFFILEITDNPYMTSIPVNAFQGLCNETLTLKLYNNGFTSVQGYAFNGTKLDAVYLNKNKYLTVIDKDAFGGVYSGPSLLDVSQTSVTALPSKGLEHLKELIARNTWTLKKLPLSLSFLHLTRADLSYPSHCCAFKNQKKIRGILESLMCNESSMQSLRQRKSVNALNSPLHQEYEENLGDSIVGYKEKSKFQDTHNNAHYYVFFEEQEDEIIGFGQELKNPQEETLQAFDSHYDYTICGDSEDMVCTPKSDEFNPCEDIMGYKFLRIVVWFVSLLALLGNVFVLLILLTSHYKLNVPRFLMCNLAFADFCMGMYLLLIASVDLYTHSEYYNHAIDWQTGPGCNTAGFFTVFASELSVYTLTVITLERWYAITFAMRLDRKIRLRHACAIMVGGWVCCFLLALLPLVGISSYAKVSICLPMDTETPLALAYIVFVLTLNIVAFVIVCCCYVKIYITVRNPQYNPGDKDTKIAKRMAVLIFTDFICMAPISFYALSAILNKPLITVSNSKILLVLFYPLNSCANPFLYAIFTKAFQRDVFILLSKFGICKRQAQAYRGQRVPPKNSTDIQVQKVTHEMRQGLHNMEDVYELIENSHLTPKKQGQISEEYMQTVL

Point of comparison: `CC(=O)NBr`, “activity, negative = inhibition” value -1.23%. Against it:
- Nc1ccc(CCN2CCN(c3cccc(C(F)(F)F)c3)CC2)cc1 — higher, -0.188%
- NC(=O)CI — higher, -1.12%
- CCCN(CCC)CCc1c[nH]c2ccc(C(N)=O)cc12 — lower, -2.41%
- COc1ccc2c(c1)[C@@]13CCCC[C@H]1[C@@H](C2)NCC3 — higher, -0.808%
- CCCN(CCC)[C@@H]1CCc2cccc(O)c2C1 — higher, -0.693%
- COc1ccc(OC)c(C(O)C(C)N)c1 (stereo not given) — lower, -1.84%
- CC(N)Cc1c[nH]c2ccc(OCc3cccs3)cc12 (stereo not given) — higher, 0.0157%
- CN1CC[C@@]2(C)c3cc(O)ccc3N(C)C12 (stereo not given in full) — higher, 0%
- CN1CCc2cccc(Cl)c2CC1 — higher, -0.532%
- C=CCN1CC[C@]23c4c5ccc(O)c4O[C@H]2/C(=N/NC(=O)c2ccccc2)CC[C@@]3(O)[C@H]1C5 — lower, -1.42%
- C[C@@H]1O[C@H](C[N+](C)(C)C)CS1 — higher, 0.922%
- CCCN1CCCC2Cc3[nH]ncc3CC21 (stereo not given) — lower, -1.71%
- CCCCCCC(C)(C)c1ccc([C@@H]2C[C@H](O)CC[C@H]2CCCO)c(O)c1 — lower, -1.51%
- COc1ccc2c(c1)/C(=C/c1cnc[nH]1)C(=O)N2 — lower, -1.92%
- NCCc1c[nH]c2ccc(C(N)=O)cc12 — higher, -0.329%
- O=[N+]([O-])c1ccc2nc(N3CCNCC3)ccc2c1 — lower, -1.6%
- CN(N=O)c1cc(O)ccc1O — higher, 0.11%
- NCCc1ccc(S(=O)(=O)F)cc1 — higher, 0.0222%
- CCN(CC)c1ncnc2c1ncn2[C@@H]1O[C@H](COP(=O)(O)OP(=O)(O)C(Br)(Br)P(=O)(O)O)[C@@H](O)[C@H]1O — higher, -1.09%
- NC(Cc1ccc(N(CCCl)CCCl)cc1)C(=O)O (stereo not given) — higher, -0.531%
- C#CCN[C@H](C)Cc1ccccc1 — higher, -0.557%
- NC(Cc1cc(O)c(O)cc1O)C(=O)O (stereo not given) — higher, 0.147%
- CCN(CCCl)Cc1ccccc1Br — higher, -0.789%
- CC(C)CC(NP(=O)(O)O[C@@H]1O[C@@H](C)[C@H](O)[C@@H](O)[C@H]1O)C(=O)NC(Cc1c[nH]c2ccccc12)C(=O)O (stereo not given in full) — higher, -0.579%
- Ic1ccccc1CNC1C2CCN(CC2)C1C(c1ccccc1)c1ccccc1 (stereo not given) — higher, -0.12%
- NC(N)=NOCC[C@H](N)C(=O)O — higher, -0.754%
- C=CCN1CCC23c4c5ccc(O)c4O[C@H]2C(=O)CC[C@@]3(O)C1C5 (stereo not given in full) — lower, -1.64%
- C[N+]1(C)CCN(c2ccccc2)CC1 — lower, -1.61%
- C[C@H](N)CN1CCc2ccc(Br)cc21 — lower, -1.28%
- CCCN(CCC)C1Cc2cc(OC)c(OC)cc2C1 — lower, -2.09%
- c1ccc2c(c1)[I+]c1ccccc1-2 — lower, -2.47%
- CCCN(CCC)CCc1ccc(O)c(O)c1 — lower, -1.44%
- c1ccc2c(N3CCNCC3)cccc2c1 — higher, -0.0861%
- CCOC(=O)c1ncn2c1[C@@H]1CCCN1C(=O)c1cc(OC)ccc1-2 — higher, -0.329%
- CCCCCCCCCCCCCC(=O)O[C@@H]1[C@@H](C)[C@@]2(O)[C@@H](C=C(CO)C[C@@]3(O)C(=O)C(C)=C[C@@H]23)C2C(C)(C)[C@@]21OC(C)=O (stereo not given in full) — higher, 1.9%
- C[C@H](Cc1ccc2c(c1)OC(C(=O)O)(C(=O)O)O2)NC[C@H](O)c1cccc(Cl)c1 — higher, -0.698%
- CN(N=O)c1ccc(O)c(O)c1 — higher, -0.305%
- Oc1ccc2c3c1O[C@H]1c4oc5ccccc5c4C[C@@]4(O)C(C2)N(CC2CC2)CCC314 (stereo not given in full) — higher, -0.252%
- C=CCN1C[C@@H](C)N([C@H](c2ccc(C(=O)N(CC)CC)cc2)c2cccc(OC)c2)C[C@@H]1C — higher, -0.556%
